# Measurements taken from PubChem BioAssay (NCI).
# About 79,000 compounds went through this panel and 15% of them were active in at least one assay; those are over-represented in the sample as a whole. A number with no mark means an inactive call. No stated cut-off is given here; in the data, active means growth inhibition above about 70%; inactive means the rest.
# Assay: NCI Yeast Anticancer Drug Screen. Data for the bub3 strain (AID 167)
# Conditions: S. cerevisiae bub3 mutant strain, stronger effect = higher value; at 50.0 µM unless noted
# Procedure, shortened: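 Compounds were applied to a genetically altered yeast strain carrying a cell-cycle control defect. Growth inhibition was scored against vehicle-treated controls.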
row,Structure (SMILES),growth inhibition [%]
1,O=C(OC(c1ccccc1)C(c1ccccc1)N1CCOCC1)c1ccc([N+](=O)[O-])cc1 (stereo not drawn),17.1
2,c1ccc(CN2CCOC2)cc1,-2.2
3,COc1cc(N=C=S)ccc1NC(=O)c1cc(Br)cc(Br)c1O,1.15
4,N#CCCCCCOCCOCCOCCOCCOCCCCCC#N,-1.75
5,N#C/C(=C/c1ccccc1)c1ccccc1,40.9
6,CC(C)N(CC(C)(C)O)C(=O)c1ccccc1,-14.7
7,CC(C)CNC(=O)c1ccccc1Cl,2.55
8,O=C(CSS(=O)(=O)O)Nc1ccccc1,9.65
9,Cc1ccc(Nc2cc(C(=O)O)c(Nc3ccc(C)cc3)cc2C(=O)O)cc1,7.85
10,Cc1sc2ccccc2[n+]1CCC(=O)O,-14.8
11,CC(C)c1ccc(C2NC(c3ccccc3)c3c(ccc4ccccc34)O2)cc1 (stereo not drawn),-1.6
12,C/C(CC(=O)Nc1cc(C)ccc1C)=N\NC(=O)c1ccncc1,-0.75
13,O=S(=O)(N/N=C/c1cccc(Cl)c1Cl)c1ccccc1,3.5
14,COc1cc(Cc2nccc3cc(OC)c(OC)cc23)c(C(C)=O)cc1OC,22
15,CCOC(=O)c1c[nH]c2c(Cl)c(Cl)ccc2c1=O,9.25
16,COc1ccc(C(=O)Oc2ccccc2C(C)=O)cc1,-5.6
17,O=Cc1cccc2ccc3cccc(C(=O)Cl)c3c12,62.5
18,O=C(CCCn1ccnc1[N+](=O)[O-])NCCn1cnc([N+](=O)[O-])n1,-4.8
